Bioassay records (PubChem)
Hits are enriched below; roughly 5.7% of the tested compounds scored in any of these assays.
IL1B secr inh – qHTS for Inhibitors of Inflammasome Signaling: IL-1-beta AlphaLISA Primary Screen; THP-1 LPS/ATP IL-1B secretion, AlphaLISA, 16 h; stronger effect = lower value; activity change, % at 57.5 µM; 360,000 compounds, 4.7% hits; in the data active = activity change below about -50%; inconclusive = mostly about -30% to -49%; note: % is set by controls: 0 for no effect and ±100 for the full control effect
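Secreted IL-1B measured by AlphaLISA bead assay after 16 h compound exposure of THP-1 cells; compounds (final up to 57.5 uM) added 1 h before LPS (250 ng/mL) and ATP (1.25 mM) stimulation; lower signal means less secretion.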
HepG2 tox – qHTS for Inhibitors of TGF-b: Cytotox Counterscreen. 410,000 compounds, 0.76% hits. Potency, µM (titrated, usually from 46.1 µM), for the others: at the top dose activity change, negative = cytotoxicity, hits mostly cytotoxic. AID 588856, 2011. HepG2 CAGA-GFP viability, ATP luminescence, 18 h; note: potency is the fitted concentration of half-maximal effect
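CellTiter-Glo luminescence gave cytotoxicity after 18 hours at 37 degrees C. The cells were HepG2 CAGA-GFP in 1% FBS DMEM, stimulated with 500 pg/mL TGF-beta after compound addition. %Activity was normalised to no-cell wells (complete cell-killing) and DMSO (no toxicity), and curves were fitted and classified.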
TGFb SMAD3 inh – qHTS for Inhibitors of TGF-b | HepG2 CAGA-GFP TGF-b/SMAD3 reporter, GFP fluorescence, 18 h; TGF-beta stimulated, 500 pg/mL final | Potency, µM (top dose mostly 46.1 µM), for inactives: top-dose activity, negative = inhibition, most hits filed as inhibitors | 410,000 compounds, 1.2% hits | AID 588855, 2011; note: potency is the fitted concentration of half-maximal effect; % is set by controls: 0 for no effect and ±100 for the full control effect; nearly all actives have a fitted effect of over 65% in size
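TGF-beta reporter screen: HEPG2 CAGA-GFP, 1% FBS, 500 pg/mL TGF-beta final, 18 h; per-cell GFP summed per well; curves fitted and categorized by class.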
ATXN viability – Viability Counterscreen for Primary qHTS for Inhibitors of ATXN expression | S2 cells (HEK-293 line with an ATXN2-luciferase reporter) viability, CellTiter-Fluor protease fluorescence, 24 h | Potency, µM (series often up to 56.7 µM), hits mostly cytotoxic | 400,000 compounds, 0.49% hits | AID 651635, 2014; note: potency is the fitted concentration of half-maximal effect; nearly all actives have a fitted effect of over 40% in size
ATXN2 expr inh – Primary qHTS for Inhibitors of ATXN expression; HEK-293 ATXN2-luciferase reporter, luminescence, 24 h; Potency, µM (series often up to 57 µM), inactives show at the highest dose activity change, negative = inhibition, most hits filed as inhibitors; 360,000 compounds, 0.72% hits; AID 1745845, 2022; note: potency is the fitted concentration of half-maximal effect; % is set by controls: 0 for no effect and ±100 for the full control effect; nearly all actives have a fitted effect of over 55% in size
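ATXN2-luciferase reporter cells (luciferase flanked by upstream and downstream ATXN2 gene portions) were treated 24 h at 37 °C with compounds at up to 57 uM. SteadyGlo luminescence gave expression; GF-AFC fluorescence gave viability.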
Starred values were filed as active, the others as inactive; i = inactive; ? = inconclusive; nt = not tested or not shown; ! = a repeat was not active; [ ] = another dose, or the depositor's remark. Unless noted, calls come from the whole dose curve; as a rule, active = well fitted curve in the direction sought with a large enough effect; inconclusive = small, poorly fitted or top-dose-only effect, or another doubt; inactive = no such curve, though single readings can be large; an effect the other way counts as inactive or inconclusive.

SMILES	IL1B secr inh	HepG2 tox	TGFb SMAD3 inh	ATXN viability	ATXN2 expr inh
COc1ccc(C)c2sc(N(CCN(C)C)C(=O)c3ccc(S(=O)(=O)N(C)c4ccccc4)cc3)nc12	19	-18%	0%	i	nt
CC(C)(CO)NCc1c(OCc2ccc(Cl)cc2)ccc2ccccc12	-106*	-58%	?	?	?
Cc1c(NC(=O)c2cc(-c3ccccc3)nc3ccccc23)c(=O)n(-c2ccccc2)n1C	-7	-7%	-9%	i	1%
CCC(=O)c1ccc(OCC(=O)c2ccc3c(c2)NC(=O)CO3)cc1	-2	2%	2%	i	8%
CCN(C(=O)c1cc2c(=O)oc3ccccc3c2s1)c1ccccc1F	nt	-5%	?	i	6%
CCOC(=O)c1c(-c2ccccc2)oc2ccc(NS(=O)(=O)c3ccccc3)cc12	nt	-58%	16µM*	?	?
Cc1ccc2sc(N3CCN(C(=O)c4ccc([N+](=O)[O-])o4)CC3)nc2c1C	nt	-13%	-1%	i	-27%
O=C(O[C@H]1[C@H](Cc2ccccc2)NS(=O)(=O)[C@H]2CC3C=C[C@]12O3)c1ccc(Br)cc1	nt	40%	-20%	nt	nt
CCC(C)NC(=O)C1=CCN(S(=O)(=O)c2ccc(C)cc2)CC1 (stereo unspecified)	-9	-2%	3%	i	4%
Cc1ccc(NC(=O)CSc2ccccc2)cc1S(=O)(=O)N1CCCCC1	-26	-2%	?	?	-13%
O=C(COc1ccccc1[N+](=O)[O-])Nc1cccc(Cl)c1N1CCOCC1	14	1%	?	i	-29%
O=C1NC2CCCCC2C(=O)N1OS(=O)(=O)c1ccccc1 (stereo unspecified)	-78*	-24%	0%	16µM*	?
O=C(N/N=C/c1cn(-c2ccccc2)nc1-c1cc2ccccc2o1)c1c[nH]c2ccccc12	-60*	-15%	-16%	i	46%
CCC(C)C(=O)N1c2ccccc2C(=C2SC(C(=O)OC)=C(C(=O)OC)S2)C(=S)C1(C)C (stereo unspecified)	-59*	-24%	?	i	?
O=S(=O)(c1cccc2cnccc12)N1CCCNCC1	-20	-24%	8%	i	25µM*!
Cn1c(SCc2ccccc2)nc(N)c(N=O)c1=O	?	10µM*	?	?	nt
CCN(Cc1ccccc1)S(=O)(=O)c1ccc(C(=O)N(CCCN(C)C)c2nc3c(F)cccc3s2)cc1	-77*	-24%	-27%	i	-16%
CC(=O)N(C)c1ccc(OCC(O)Cn2c(C)nc3ccccc32)cc1 (stereo unspecified)	0	-2%	-4%	i	nt
O=C(NCc1ccco1)c1csc2c1CCCCC2	-14	0%	-22%	i	5%
CC1(C)CC(N=Cc2c(O)n(Cc3ccc4c(c3)OCO4)c(=O)c3ccccc23)CC(C)(C)N1	-107*	-16%	3%	nt	?
CCc1ccc(OCCNC(=O)c2cccs2)cc1	-64*	-3%	4%	i	11%
CC(=NNC(=O)c1ccncc1)c1ccc(O)cc1O	109	10%	-1%	i	14µM*
CC[N+](CC)(CC)c1ccc(/C=C/c2ccnc3ccccc23)cc1	nt	-76%	2.5µM*	nt	nt
CC[N+](CC)(CC)c1ccc(/C=C/c2ccc3ccccc3n2)cc1	nt	10µM*	6.3µM*	nt	nt
Cc1ccc(-c2cn3c(n2)sc2cc(C(=O)NCCC4=CCCCC4)ccc23)c(C)c1	nt	-14%	0%	i	27%
SMILES	IL1B secr inh	HepG2 tox	TGFb SMAD3 inh	ATXN viability	ATXN2 expr inh
CCCCC(CC)CNC(=O)CC(C)OC(=O)CCC(=O)O (stereo unspecified)	nt	nt	nt	i	25%
O=C(CN1C(=O)NC2(CCCC2)C1=O)Nc1ccc(F)c([N+](=O)[O-])c1	-66*	-40%	-18%	i	-1%
COc1cccc(-c2ccnc(-n3ncc(C(=O)NCc4cccnc4)c3C3CC3)n2)c1	nt	nt	nt	i	nt
Cc1ccc(S(=O)(=O)N2CCN(c3nc(CN4CCCC4)nc4sc(C)c(C)c34)CC2)cc1	?	-38%	?	?	-34%
O=S1(=O)C=C(Sc2nc3cc(Cl)ccc3o2)c2ccccc21	-119*	-11%	-31%	nt	?
O=C(C1CCCN(S(=O)(=O)c2cccc3nsnc23)C1)N1CCN(c2ccccc2Cl)CC1 (stereo unspecified)	nt	-36%	14µM*	i	-21%
COc1ccc(CN2CCOc3c(cc(-c4cccc(OC)n4)cc3OC)C2)c(O)c1	nt	nt	nt	i	nt
CN(C)S(=O)(=O)c1ccc(Cl)c(NC(=O)CSc2nc3c(cc2C#N)C(=O)CCC3)c1	-89*	0%	0%	i	-1%
Cc1cc(NC(=O)c2cc([N+](=O)[O-])ccc2Cl)no1	?	-26%	-23%	i	-1%
O=C(CN1CCOCC1)Nc1ccc(Cl)cc1	11	1%	4%	i	nt
COc1ccc(CCNC(=O)c2c(C)oc3ncn(CC(C)C)c(=O)c23)c(OC)c1	nt	-3%	-6%	i	-12%
O=C(Nc1nnc(-c2ccc3c(c2)CCCC3)o1)c1ccc(Cl)cc1Cl	0	-4%	?	40µM*	?
CC(=O)Nc1ccc(OCc2cccc([N+](=O)[O-])c2)cc1	0	-17%	-4%	i	50%
COc1ccc(C(=O)/C=C2\C(=O)Nc3ccc(Br)cc32)cc1	-99*	-43%	?	?	?
CCc1nc2c(OCc3cc(Cl)cc(Cl)c3)cccn2c1N(C)C(=O)c1cccc(OC)c1	-56*	-36%	?	?	?
Cn1nnnc1Sc1ncnc2scc(-c3ccc(Br)cc3)c12	nt	16µM*	?	13µM*	16µM*
O=C1c2[nH]nc(-c3ccccc3O)c2C(c2ccccc2F)N1Cc1ccco1 (stereo unspecified)	75	-64%	?	?	11%
Cc1ccc(S(=O)(=O)NCc2ccc(C(=O)NCCN(Cc3ccccc3)C(C)C)cc2)cc1	-66*	-11%	?	i	-31%
COc1cc(-c2coc3c(C(=O)NCc4cccc(Cl)c4)cccc23)ccc1O	-55*	-34%	?	?	?
CC(C)C[C@H]1CN([C@@H](Cc2ccc(O)cc2)CN2CCC[C@@H]2CN2C(=S)NC[C@@H]2Cc2ccccc2)C(=S)N1CCc1ccccc1	-27	-5%	?	?	?
COC(=O)c1scc(-c2ccc(C)cc2)c1S(=O)(=O)N1CCN(c2ccc(OC)cc2)CC1	nt	-23%	?	i	-6%
Cc1ccc(NC(=O)c2cnn(-c3ccccc3)c2NC(=O)c2ccco2)cc1C	3	13µM*	-2%	i	29%
COC(=O)COc1cccc(NC(=O)c2ccc(C)cc2)c1	-3	-29%	-19%	i	-12%
